Results published in PubChem BioAssay (NCI).
This is part of a sample that, as a whole, favours compounds with a hit. Of some 79,000 tested, about 15% had one in any assay. Calls of active or inactive are those of the source. Rule as the data show it: active = growth inhibition above about 70%; inactive = the rest.

Tests used:
[1] = NCI Yeast Anticancer Drug Screen. Data for the rad52 strain (AID 147);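 also: 0% = growth of vehicle-treated control cultures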; settings: S. cerevisiae rad52 mutant growth inhibition, hits give high values
In short: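 Here a repair-compromised yeast strain receives each compound; its growth is then quantified and normalised to vehicle-only controls.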

[2] = NCI Yeast Anticancer Drug Screen. Data for the wt1 strain (AID 149);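 also: 0% = growth of vehicle-treated wt1 cultures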; settings: S. cerevisiae wt1 strain (SPY 50644) growth inhibition, hits give high values
In short: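 Yeast wt1 strain exposed to compounds; growth inhibition measured relative to vehicle-treated controls.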

[3] = NCI Yeast Anticancer Drug Screen. Data for the rad50EPP+ strain (AID 151);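 also: 0% = growth of vehicle-treated control cultures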; settings: S. cerevisiae rad50 mutant strain, hits give high values
In short: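 Read-out is yeast growth inhibition relative to vehicle; cells used were the rad50EPP+ strain.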

[4] = NCI Yeast Anticancer Drug Screen. Data for the mgt1 strain (AID 153); settings: S. cerevisiae mgt1 mutant growth inhibition, hits give high values
In short: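 Measured: inhibition of mgt1 yeast growth by compound, normalized to vehicle-treated cultures.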

[5] = NCI Yeast Anticancer Drug Screen. Data for the rad50 strain (AID 155);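 also: 0% = growth of vehicle-only cultures of the same strain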; settings: S. cerevisiae rad50 strain growth inhibition, hits give high values
In short: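 Yeast carrying a defined DNA repair defect were exposed to test compounds, and growth was compared with vehicle-treated controls to give percent inhibition.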

[6] = NCI Yeast Anticancer Drug Screen. Data for the mec2-1 strain (AID 157); settings: S. cerevisiae mec2-1 strain, hits give high values
In short: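 Using mec2-1 yeast: add compound, measure growth, express inhibition versus vehicle-treated cultures.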

[7] = NCI Yeast Anticancer Drug Screen. Data for the rad14 strain (AID 159);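 also: 0% = growth of vehicle-treated control cultures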; settings: S. cerevisiae rad14 strain growth inhibition, hits give high values
In short: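 Yeast cells carrying a defined DNA-repair defect were exposed to compounds, and growth inhibition was calculated relative to vehicle-treated control cultures.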

[8] = NCI Yeast Anticancer Drug Screen. Data for the sgs1 mgt1 strain (AID 161);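 also: 0% = growth of cultures given vehicle only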; settings: S. cerevisiae sgs1 mgt1 strain, hits give high values
In short: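 Percent growth inhibition was derived by comparing compound-exposed mutant yeast with vehicle-exposed cultures. The strain carries alterations in DNA damage repair.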

[9] = NCI Yeast Anticancer Drug Screen. Data for the CLN2oe strain (AID 163);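 also: 0% = growth of vehicle-only control cultures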; settings: S. cerevisiae CLN2oe strain, hits give high values
In short: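 Whole-cell yeast growth assay. A strain engineered for altered cell-cycle control received compound, and inhibition relative to vehicle-treated cultures was recorded.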

[10] = NCI Yeast Anticancer Drug Screen. Data for the cln2 rad14 strain (AID 165);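 also: 0% = growth equal to vehicle treated cultures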; settings: S. cerevisiae cln2 rad14 strain, hits give high values
In short: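 Yeast strain cln2 rad14, bearing defects in cell cycle control and DNA repair, serves as the test system; values reflect growth inhibition compared with vehicle.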

[11] = NCI Yeast Anticancer Drug Screen. Data for the bub3 strain (AID 167); settings: S. cerevisiae bub3 mutant strain, hits give high values
In short: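 Compounds were applied to a genetically altered yeast strain carrying a cell-cycle control defect. Growth inhibition was scored against vehicle-treated controls.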

[12] = NCI Yeast Anticancer Drug Screen. Data for the wt2 strain (AID 169);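 also: 0% = growth of vehicle-treated yeast cultures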; settings: S. cerevisiae wt2 strain growth inhibition, hits give high values
In short: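 Treated yeast vs. vehicle-treated yeast: growth inhibition determined.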

[13] = NCI Yeast Anticancer Drug Screen. Data for the mlh1 strain (AID 171);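 also: 0% = growth of vehicle-treated control cultures of the same strain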; settings: S. cerevisiae mlh1 strain growth inhibition, hits give high values
In short: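 A yeast strain with a defined genetic lesion serves as the test organism. Cultures receive compound or vehicle, and growth is measured.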

[14] = NCI Yeast Anticancer Drug Screen. Data for the sgs1 strain (AID 173);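 also: 0% = growth of vehicle-only control cultures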; settings: S. cerevisiae sgs1 mutant, hits give high values
In short: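 A genetically defined yeast mutant is incubated with the test compound, and its growth is compared to that of the same strain given vehicle.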

[15] = NCI Yeast Anticancer Drug Screen. Data for the mlh1 rad18 strain (AID 175); settings: S. cerevisiae mlh1 rad18 strain growth inhibition, hits give high values
In short: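 Steps: expose repair-defective yeast to compound; measure growth; express inhibition against vehicle-treated controls.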

[16] = NCI Yeast Anticancer Drug Screen. Data for the rad18 strain (AID 177); settings: S. cerevisiae rad18 mutant growth inhibition, hits give high values
In short: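 Measured value is growth inhibition of a yeast strain bearing a DNA repair alteration, referenced to vehicle-treated cells.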

[17] = at 5.0 µM (retest, dose inferred, filed as 0.5)
[18] = at 50.0 µM (retest, dose inferred, filed as 5.0)

Measured: growth inhibition

O/N=c1/ccn(O)c2ccccc12
active: [1]; at 3.7 µM 91% | [1]; at 11.0 µM 95% | [1]; at 33.0 µM 96% | [1]; at 100.0 µM 95% | [3]; at 1.2 µM 87% | [3]; at 3.7 µM 96% | [3]; at 11.0 µM 97% | [3]; at 33.0 µM 97% | [3]; at 100.0 µM 97% | [4]; at 100.0 µM 84% | [5]; at 1.2 µM 74% | [5]; at 3.7 µM 96% | [5]; [17] 89% | [5]; at 11.0 µM 95% | [5]; at 33.0 µM 96% | [5]; [18] 95% | [5]; at 50.0 µM 96.3% | [5]; at 100.0 µM 96% | [6]; at 3.7 µM 97% | [6]; [17] 94% | [6]; at 11.0 µM 98% | [6]; at 33.0 µM 98% | [6]; [18] 98% | [6]; at 50.0 µM 97.5% | [6]; at 100.0 µM 98% | [7]; at 1.2 µM 96% | [7]; at 3.7 µM 99% | [7]; at 11.0 µM 99% | [7]; at 33.0 µM 99% | [7]; at 100.0 µM 99% | [8]; [17] 87% | [8]; [18] 95% | [8]; at 50.0 µM 97% | [10]; [17] 98% | [10]; [18] 99% | [10]; at 50.0 µM 98.8% | [11]; [18] 72% | [11]; at 50.0 µM 83.2% | [11]; at 100.0 µM 79% | [13]; at 100.0 µM 83% | [14]; at 1.2 µM 85% | [14]; at 3.7 µM 94% | [14]; at 11.0 µM 96% | [14]; at 33.0 µM 96% | [14]; at 100.0 µM 96% | [15]; [17] 82% | [15]; [18] 97% | [15]; at 50.0 µM 97.5% | [16]; at 1.2 µM 96% | [16]; at 3.7 µM 98% | [16]; at 11.0 µM 97% | [16]; at 33.0 µM 97% | [16]; at 100.0 µM 97%
inactive: [1]; at 1.2 µM 49% | [2]; at 1.2 µM 0% | [2]; at 3.7 µM 8% | [2]; at 11.0 µM 20% | [2]; at 33.0 µM 43% | [2]; at 100.0 µM 61% | [4]; at 1.2 µM -1% | [4]; at 3.7 µM 7% | [4]; at 11.0 µM 23% | [4]; at 33.0 µM 51% | [6]; at 1.2 µM 51% | [9]; at 1.2 µM -8% | [9]; at 3.7 µM -5% | [9]; at 11.0 µM 8% | [9]; at 33.0 µM 37% | [9]; at 100.0 µM 58% | [11]; at 1.2 µM -5% | [11]; at 3.7 µM 5% | [11]; [17] 11% | [11]; at 11.0 µM 24% | [11]; at 33.0 µM 54% | [12]; at 1.2 µM -1% | [12]; at 3.7 µM 14% | [12]; at 11.0 µM 20% | [12]; at 33.0 µM 39% | [12]; at 100.0 µM 58% | [13]; at 1.2 µM 2% | [13]; at 3.7 µM 15% | [13]; at 11.0 µM 30% | [13]; at 33.0 µM 53%

CCC(C)COC(=O)Nc1cccc(Cl)c1 (stereo unspecified)
active: [1]; at 100.0 µM 91% | [2]; at 100.0 µM 99% | [3]; at 100.0 µM 72% | [4]; at 100.0 µM 99% | [5]; at 50.0 µM 98.9% | [5]; at 100.0 µM 99% | [6]; at 50.0 µM 98.1% | [6]; at 100.0 µM 98% | [7]; at 100.0 µM 99% | [8]; at 50.0 µM 98.8% | [9]; at 100.0 µM 99% | [10]; at 50.0 µM 97.5% | [11]; at 50.0 µM 98.6% | [11]; at 100.0 µM 99% | [12]; at 33.0 µM 82% | [12]; at 100.0 µM 99% | [13]; at 100.0 µM 99% | [14]; at 33.0 µM 87% | [14]; at 100.0 µM 99% | [15]; at 50.0 µM 97.5% | [16]; at 100.0 µM 98%
inactive: [1]; at 1.2 µM 5% | [1]; at 3.7 µM 6% | [1]; at 11.0 µM 11% | [1]; at 33.0 µM 59% | [2]; at 1.2 µM 1% | [2]; at 3.7 µM -1% | [2]; at 11.0 µM 0% | [2]; at 33.0 µM 6% | [3]; at 1.2 µM 6% | [3]; at 3.7 µM 15% | [3]; at 11.0 µM 39% | [3]; at 33.0 µM 61% | [4]; at 1.2 µM -7% | [4]; at 3.7 µM 0% | [4]; at 11.0 µM -8% | [4]; at 33.0 µM 29% | [5]; at 1.2 µM 9% | [5]; at 3.7 µM 22% | [5]; [17] -7% | [5]; at 11.0 µM 25% | [5]; at 33.0 µM 68% | [5]; [18] 54% | [6]; at 1.2 µM -5% | [6]; at 3.7 µM -10% | [6]; [17] -1% | [6]; at 11.0 µM -34% | [6]; at 33.0 µM -1% | [6]; [18] 32% | [7]; at 1.2 µM 3% | [7]; at 3.7 µM 2% | [7]; at 11.0 µM 2% | [7]; at 33.0 µM 34% | [8]; [17] -4% | [8]; [18] 53% | [9]; at 1.2 µM 0% | [9]; at 3.7 µM 1% | [9]; at 11.0 µM -7% | [9]; at 33.0 µM 4% | [10]; [17] -24% | [10]; [18] 1% | [11]; at 1.2 µM -2% | [11]; at 3.7 µM -4% | [11]; [17] -14% | [11]; at 11.0 µM 12% | [11]; at 33.0 µM 27% | [11]; [18] 25% | [12]; at 1.2 µM -2% | [12]; at 3.7 µM -2% | [12]; at 11.0 µM -2% | [13]; at 1.2 µM -6% | [13]; at 3.7 µM -5% | [13]; at 11.0 µM -7% | [13]; at 33.0 µM 57% | [14]; at 1.2 µM 0% | [14]; at 3.7 µM 2% | [14]; at 11.0 µM 7% | [15]; [17] -9% | [15]; [18] 69% | [16]; at 1.2 µM 4% | [16]; at 3.7 µM 5% | [16]; at 11.0 µM 1% | [16]; at 33.0 µM 27%
